According to ChEMBL document CHEMBL4888484, “Replenishing the malaria drug discovery pipeline: Screening and hit evaluation of the MMV Hit Generation Library 1 (HGL1) against asexual blood stage Plasmodium falciparum ,using a nano luciferase reporter read-out” (2022):
Among all 150,000 compounds or so, about 540 (0.36%) showed an effect of 50% or more. Many of the other results were omitted from the sample, so strong results are more common in it than they were.

Test system: Plasmodium falciparum
Experiment: Primary screen in NF54 nanoGlo assay, in single point, at 2uM, 72h; a lower Z score goes with more inhibition
Assay type: functional, Erythrocyte
Settings: timepoint 72 hour

Compound | % Inhibition [%] | Z score
C[C@@H](C(=O)N(C)CC1(CO)CCCC1)N1CCN(C)CC1 | -13 | 1.47
C[C@@H](C(=O)Nc1nnc[nH]1)c1ccc2c(c1)[nH]c1ccc(Cl)cc12 | -7 | 0.71
Cc1cccc(C)c1OCC(=O)Nc1ccc(-c2nc3cc4ccccc4cc3[nH]2)cc1 | 49 | -5.57
C[C@H](NC(=O)c1cc(C(F)(F)F)n[nH]1)c1n[nH]c(N)n1 | -2 | 0.47
O=C(c1ccc(-c2cn(-c3ccccc3)cn2)cc1)N1CCOC[C@@H](O)C1 | 5 | -0.8
COc1ccc(-c2c(-c3cccc(OC)c3)[nH]c3c2c(=O)[nH]c(=O)n3C)cc1 | 90 | -8.97
O=C(NCCc1nccs1)c1n[nH]c2c1CCc1ccccc1-2 | -9 | 1.37
CCn1nccc1C=C(C)c1ncccn1 | 1 | -0.23
Cc1nnc(-c2ccco2)c2cn(-c3ccc(Cl)cc3)nc12 | 69 | 1
CC(C)N1CC[C@H](NCCc2ccccc2)C1 | -6 | 0.77
CCN(C(=O)Cn1cc(-c2ccccc2)c2ncn(CC)c(=O)c21)c1ccccc1 | 78 | -9.77
NC(=O)c1ccccc1NC(=O)C1CCN(c2cc(N3CCCC3)ncn2)CC1 | 7 | -1.36
COc1ccc(-c2nccn3cc(C(=O)N4CCCC4)nc23)cc1 | 26 | -2.95
O=C1O[C@H]2CN(CCCc3ccccc3)C[C@H]2N1Cc1ccccn1 | -16 | 1.43
Cc1cc(NCc2csc(N(C)C)n2)nc(Nc2cccc(O)c2)n1 | -3 | 0.61
CC(C)COC(=O)c1nc2ccccc2nc1Nc1ccc2c(c1)OCCO2 | 8 | -0.98
O=C(Nc1cc(C(F)(F)F)ccc1N1CCOCC1)c1nn(-c2ccccc2)c(=O)c2ccccc12 | -15 | 2.63
O=C(c1nnn(-c2ccccc2Cl)c1-c1cccnc1)N1CCN(c2ccccc2)CC1 | -8 | 0.9
CO[C@@H]1CCC[C@@H]2CN(C(=O)C3(c4ccccc4)CCCC3)C[C@@H]21 | -4 | 0.35
C[C@H]1C(=O)N(C)C[C@@H](COc2ccccc2)N1C(=O)C1CCOCC1 | -7 | 0.87
CC(c1ccccc1)N1C(=O)c2ccccc2C1c1c[nH]c2ccccc12 (stereo not drawn) | 43 | -5.38

Compound | % Inhibition [%] | Z score
Cc1c(C(c2c(C)n(C)n(-c3ccccc3)c2=O)c2c[nH]c3ccccc23)c(=O)n(-c2ccccc2)n1C | -6 | 0.93
COC(C)(C)CCC[C@H](C)CCNCC(C)(C)N1CCOCC1 | 1 | -0.18
COc1ccc(CN2C[C@H]3CC[C@@H](C2)N(C(=O)c2nc(C)c[nH]2)C3)cc1 | -2 | 0.32
C[C@H](Oc1ccccc1F)c1nnc2n1CCCC2 | -9 | 1.39
COc1ccc(-c2cc3n(n2)C[C@@](C)(C(=O)NCc2ccccc2)N(Cc2ccc4c(c2)OCO4)C3=O)cc1 | 52 | -8.23
CC(=O)c1cc(-c2cc(O)cc(CC[C@H]3CCCCN3)c2)ccc1O | 78 | -7.86
CC1CN(C(=O)CN(C)c2cnccn2)CC(C)O1 (stereo not drawn) | -5 | 0.83
CC(=O)c1ccc(CNc2ncc(Cl)cn2)nc1C | -16 | 1.6
COc1ccc(NCC(=O)Nc2cc(C(F)(F)F)cc(NC(=O)CNc3ccc(OC)cc3)c2Cl)cc1 | -10 | 1.34
COc1ccc(-c2c[n+](-c3ccc(Cl)cc3)c3n2CCCCC3)cc1 | 64 | -6.22
Cn1nc(C(=O)NC2CCN(Cc3ccccc3)CC2)c2ccccc2c1=O | 34 | -3.81
CCN(C(C)=O)c1nc2ccccc2n(CC(=O)Nc2cccc(C(C)=O)c2)c1=O | -6 | 0.97
O=C(CCc1ccccc1)N[C@H]1CC[C@H](Oc2ncc(F)cn2)CC1 | -10 | 1.77
O=S1(=O)NC[C@H](O)CNC[C@@]2(COc3cc(-c4ccccc4)ccc31)C[C@@H](O)[C@@H](O)C2 | -14 | 1.78
Cn1c(C(=O)Nc2cc(F)ccc2NC(=O)c2ccccn2)cc(Cl)c1Cl | -27 | 2.71
Cc1cc(C)nc(NC[C@H]2CCCO2)n1 | -5 | 0.64
Cc1cccc(N2CCO[C@@H](CF)C2)n1 | 5 | -0.46
COc1ccccc1OCC(=O)Nc1cc(C)nn1-c1nc2c(c(=O)[nH]1)CCC2 | 1 | -0.14
O=C(Nc1cccc(C(F)(F)F)c1)C1(F)C(F)(F)C(F)(F)C(F)(F)C(F)(F)C1(F)F | 2 | -0.22
NC1CCC(C(=O)NCC2(c3ccccc3Cl)CCOCC2)C1 (stereo not drawn) | 8 | -1.21
CCNc1nc(C)cc(Nc2ccc(NC(=O)c3cc(C)ccc3C)cc2)n1 | 97 | -9.09

Compound | % Inhibition [%] | Z score
CC(C)N(Cc1ccccc1)C(=O)Cc1csc(-c2cccnc2)n1 | -7 | 0.9
COc1ccc(Nc2nc(COC(=O)Cn3cnc4c3c(=O)n(C)c(=O)n4C)cs2)cc1 | -6 | 0.88
CN(C)CC(O)COc1ccc(S(=O)(=O)c2ccc(OCC(O)CN(C)C)c(Cl)c2)cc1Cl (stereo not drawn) | 54 | -6.62
O=C(Nc1nc2c(s1)CN(S(=O)(=O)c1c(F)cccc1F)CC2)c1ccco1 | -5 | 0.7
O=C(N[C@@H](Cn1nccn1)c1ccccc1)c1ccncc1 | -13 | 1.97
Cn1cccc1CN(C(=O)c1cc2ccccc2[nH]1)C1CC1 | -5 | 1
O=C(Nc1ccccc1F)C1CCN(c2cc(C3CC3)ncn2)CC1 | -16 | 3.11
COc1ccc(N(Cc2c(C)noc2C)Cc2c(C)noc2C)cc1 | -5 | 0.44
CCc1cnc(CN2CCC[C@H]2c2noc(CC)n2)o1 | -10 | 1.41
CCc1ncc(CN2CCC[C@H](NC(=O)CN3CCOC3=O)CC2)cn1 | 9 | -1.74
Cc1ccc(C(=O)N2CCCC(C(=O)N3CCCC(c4nnc5ccccn45)C3)C2)cc1 (stereo not drawn) | -7 | 1.13
CC1CCN(c2nccnc2Oc2ccc(C(=O)NCc3ccccc3Cl)cc2)CC1 | 67 | -10.64
CC1(C)C2CCC(C2)C1CC1OCC(C[N+]2(Cc3ccccc3)CCCCC2)O1 (stereo not drawn) | -7 | 1.37
CC(=O)c1ccc(NC(=O)c2cc3n(n2)CCCO3)cc1 | -7 | 1.13
Cc1cc(C(=O)N[C@H]2CCOC[C@@H]2OCc2ccccc2)c(C)n1C | 8 | -1.34
Cc1noc(C)c1CC(=O)N1CCCCCC1 | -23 | 2.1
Cc1cnccc1NCCNCc1cccc(O)c1Cl | 88 | -13.09
Cc1ccccc1-n1c(=O)c2sccc2n(CC(=O)Nc2ccc(N(C)C)cc2)c1=O | 2 | -0.2
C[C@@H]1CN(CCCCO)CCN1C(=O)OC(C)(C)C | -1 | 0.08
COc1cc(NC(C)(C)CN2CCOCC2)ncn1 | -11 | 0.99
COc1cccc(-c2nc(C)c(C(=O)NCc3nnc4ccccn34)s2)c1 | -3 | 0.36

Compound | % Inhibition [%] | Z score
Cc1cc(C)cc(OC[C@@H](O)CNC(C)(C)CC(C)(C)C)c1 | -3 | 0.43
CC(CNC(=O)C(=O)NC(C)CCc1ccccc1)Cc1ccccc1 (stereo not drawn) | -11 | 1.26
CN(CC(C)(CO)CO)C(=O)c1ccsc1 | 6 | -0.9
CN1C(=O)c2ccccc2O[C@H]2CN(Cc3ccccc3)C[C@H]21 | -9 | 1.36
CC(C)C(=O)N[C@@H](N1CCCCCC1)C(Cl)(Cl)Cl | -15 | 2.02
CN1CCC(N2CCC(CN(Cc3ccncc3)Cc3c(F)cccc3Cl)CC2)CC1 | 98 | -9.12
CC1CC(C(=O)NCC2CCCCC2)c2ccccc2N1 (stereo not drawn) | 3 | -0.43
Cc1ccc2c(C(=O)N3CCCCC3)cc(-c3cncnc3)nc2c1C | 3 | -0.37
COc1ccc2c(c1)OC13CCN(C)CC1C2C(C(=O)c1ccccc1OC)C(=O)N3 (stereo not drawn) | 58 | -6.85
COc1ccccc1-c1cc2nc(C)cc(N3CCN(CCO)CC3)n2n1 | -14 | 1.98
NS(=O)(=O)c1cnc(N[C@H]2CCc3ccc(F)cc32)s1 | -3 | 0.33
CC(C)c1cc(CN(Cc2cc(C(C)C)c(O)c(C(C)C)c2)C2CCCCC2)cc(C(C)C)c1O | 95 | -12.83
Cc1ccc(N2C(=O)C[C@]3(CC3(c3ccccc3)c3ccccc3)C2=O)cc1 | 73 | -0.64
Cc1nn(C)c(Cl)c1CNCc1ccc(N2CCCC2=O)cc1 | -5 | 0.6
O=C(NCCN1CCC(CO)CC1)N1CC(Oc2ccccc2F)C1 | -17 | 1.55
Cc1ccc2c(C3=CCN(C(=O)c4cnc5[nH]c(=O)[nH]c(=O)c5c4)CC3)c[nH]c2c1 | 6 | -1.15
C[C@@H](C(=O)Nc1c(F)cccc1F)N1CCC(NS(=O)(=O)c2cccs2)CC1 | -7 | 0.81
C=C1C(C)(C)[C@@H]2CC[C@@]1(C(=O)N1CCn3c(C(N)=O)cnc3C1)C2 | -14 | 2.1
CCc1nnc(NCC(C)(C)CCS(C)(=O)=O)c(C#N)c1CC | 2 | -0.31
Cc1c(C)n(C[C@@H](O)CNC2CCCC2)c2c(Cl)cccc12 | 48 | -6.21
Cc1nnc(C(C)NC(=O)C2(C)CCCN(C(=O)c3ccccc3)C2)o1 (stereo not drawn) | -7 | 0.99
